Measurements taken from PubChem BioAssay AID1159580 (chemical genetic matrix, 2015).
Among all 5,500 compounds or so, about 2,000 (36%) were called active. Roughly 18% stayed inconclusive and do not appear here. No stated cut-off is given here; in the data, active means normalized growth mostly below about 0.91 (no sharp cut-off); inconclusive means no clear call, values can overlap the other calls; inactive means mostly above about 0.92. This is one part of the list.

Experiment: chemical genetic growth profiling, strain panel (AID 1159580);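 further: tested at 20 µM; growth read once vehicle control cultures reached saturation at 30 °C; 1 = growth at the plate median or of vehicle wells; lower values mean less growth of the strain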
Conditions: S. cerevisiae deletion strains, growth OD
[1] = locus YAL040C, strain CLN3, active compounds read low
[2] = locus YCL061C, strain MRC1 (second series), active compounds read low
[3] = locus YDR363W, strain ESC2, active compounds read low
[4] = locus YER002W, strain NOP16, active compounds read low
[5] = locus YMR263W, strain SAP30, active compounds read low
[6] = locus YMR307W, strain GAS1, active compounds read low
[7] = locus YNL175C, strain NOP13, active compounds read low
[8] = locus YNL197C, strain WHI3, active compounds read low
[9] = locus YNL224C, strain SQS1, active compounds read low
[10] = locus YOR083W, strain WHI5 (second series), active compounds read low

Measured: normalized growth

C[N+]1(C)C2CC(OC(=O)[C@H](CO)c3ccccc3)CC1C1OC12 (some centres not stated)
inactive: [1] 0.999 | [2] 1 | [3] 0.998 | [4] 0.981 | [5] 0.998 | [6] 0.946 | locus YNL153C, strain GIM3, active compounds read low 0.99 | [7] 0.996 | [8] 0.988 | [9] 0.994 | [10] 0.991

C[N+]1(C)C2CC(OC(=O)C(CO)c3ccccc3)CC1C1OC12 (configuration not stated)
inactive: locus YAL013W, strain DEP1, active compounds read low 1.03 | [1] 0.975 | [2] 0.995 | [3] 0.985 | [4] 0.997 | locus YGR229C, strain SMI1, active compounds read low 1.05 | [5] 1 | [6] 1.01 | locus YNL128W, strain TEP1, active compounds read low 0.992 | [7] 0.973 | [8] 0.982 | [9] 0.988 | locus YNL322C, strain KRE1, active compounds read low 1 | [10] 0.978 | locus YPL055C, strain LGE1, active compounds read low 1.02 | locus YPL241C, strain CIN2, active compounds read low 0.993
